The text below walks through data of PubChem BioAssay AID2284366 (EPA ToxCast).

The structures appear in SMILES notation. Records with an inconclusive call do not appear. The source made the active and inactive calls. The calls were made as follows: active = hit-call score of the fitted dose curve at least 0.9, where 1 is the maximum; inconclusive = response in the unintended direction; inactive = score below 0.9.

The subject of the assay is zebrafish Peroxisome Proliferator-activated Receptor gamma (PPARg), gene 557037. In words: ATG_zfPPARg_EcoTox2: Attagene TRANS-FACTORIAL EcoTox-2 HepG2 Assay for zebrafish Peroxisome Proliferator-activated Receptor gamma (PPARg). The protocol: ATG_EcoTox2 is a cell-based, multiplexed assay created by modifying the existing Attagene TRANS-FACTORIAL system to include a panel of nuclear receptors from some or all the following species: human (Homo sapiens), african clawed frog (Xenopus laevis), rainbow trout (Oncorhynchus mykiss), japanese medaka (Oryzias latipes), and zebrafish (Danio rerio). The ECOTOX2-FACTORIAL format uses HepG2, a human liver cell line, with measurements taken at 24 hours after chemical dosing in a 24-well plate. ATG_zfPPARg_EcoTox2 is one of 29 assay components calculated in the ATG_EcoTox2 assay. It is designed to make measurements of mRNA induction, a form of inducible reporter, as detected with fluorescence intensity signals by Reverse transcription polymerase chain reaction (RT-PCR) and Capillary electrophoresis technology.The assay endpoint ATG_zfPPARg_EcoTox2 was analyzed in the positive analysis fitting direction relative to DMSO as the negative control and baseline of activity. Using a type of inducible reporter, measures of mRNA for gain-of-signal activity can be used to understand the reporter gene at the transcription factor-level as they relate to the gene PPARg. Furthermore, this assay endpoint can be referred to as a primary readout, because this assay has produced multiple assay endpoints where this one serves a reporter gene function. To generalize the intended target to other relatable targets, this assay endpoint is annotated to the nuclear receptor intended target family, where the subfamily is non-steroidal.
Human liver HepG2 cells are transiently transfected with multiple reporter transcription units (MRTUs) in 6-well plates using FuGene 6 reagent (Roche; 3 ml FuGene/1 mg DNA). The MRTU constructs are regulated by a cis-regulating element (promoter). Each RTU expresses a GAL4-UAS that regulates the transcription of a nearby target reporter gene sequence. A major difference between the CIS and TRANS system is that in CIS activities of endogenous TFs are measured, whereas the TRANS assay evaluates changes in activities of exogenous, chimeric NR-Gal4 proteins. […] At the end of 24 hour incubation, total RNA was isolated using TriZol reagent (Invitrogen). The isolated RNA is then reverse-transcribed using oligo(dT) primer and Mo-MLV reverse transcriptase (Invitrogen) with DNAse I (Ambion) treatment for 30 min. The one-tenth of the produced cDNA was amplified by PCR using Taq DNA polymerase (Invitrogen) and two reporter sequence-specific primers. The PCR products were fluorescently labeled by primer extension with 6-arboxyfluorescein (6-FAM) 5'-labeled reporter sequence-specific primer (2 min at 95 C, 20 s at 68 C and 10 min at 72 C) and these products were digested with 5U of HpaI (New England Biolabs) for 2h at 37 C. The fragments were purified using Qiaquick PCR columns (Qiagen), analyzed on an ABI 3130xL genetic analyzer (Applied Biosystems) with peak positions identified by using a set of X-rhodamine (ROX)-labeled MapMarker1000 molecular weight standards (BioVentures). The raw capillary electrophoresis data was processed using Attagraph software (Attagene).

A word on the AC50: it is the concentration at which the activity in the assay is half-maximal. Take `O=P(Oc1ccccc1)(Oc1ccccc1)Oc1ccccc1`: the concentration at half-maximal activity (AC50) is 13.2 µM (active).
`O=C(O)C(F)(F)C(F)(F)C(F)(F)C(F)(F)C(F)(F)C(F)(F)C(F)(F)F`: the compound was classed as inactive.
`O=S(=O)(O)C(F)(F)C(F)(F)C(F)(F)C(F)(F)C(F)(F)C(F)(F)F`: the outcome was inactive.
The same measure, in the same setting: the result for `[Cl][Sn]([c]1ccccc1)([c]1ccccc1)[c]1ccccc1` reads “inactive”; that for `CCCCOCN(C(=O)CCl)c1c(CC)cccc1CC`, “inactive”.
